According to PubChem BioAssay (EPA / NIEHS):
Inconclusive results are not listed. Activity calls are given as the source filed them. The calls were made as follows, unless noted: active = hit-call score of the fitted dose curve at least 0.9, where 1 is the maximum; inactive = score below 0.9.

Key:
[1] = ATG_TAL_CIS: Attagene CIS-FACTORIAL HepG2 Assay for human TAL Basal Promoter (AID 2282966); settings: HepG2 Attagene cis-factorial TAL promoter reporter; actives raise or lower the signal;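 also: background control endpoint measuring basal TAL promoter reporter mRNA not a specific factor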
Outline: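 Fluorescence of labelled reporter cDNA fragments, resolved by capillary electrophoresis, gave the readout. Human HepG2 liver cells carried transiently transfected cis-element reporter units and were treated for 24 hours; activity was fitted bidirectionally against DMSO.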

[2] = ATG_TGFb_CIS: Attagene CIS-FACTORIAL HepG2 Assay for human Transforming Growth Factor (TGF) (AID 2282967); settings: HepG2 Attagene CIS TGFb reporter, mRNA transcription; actives raise or lower the signal
Outline: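 After a 24-hour incubation with compound, transfected HepG2 cells were lysed for RNA; reporter cDNA was amplified, fluorescently end-labeled and separated by CE. DMSO served as baseline for bidirectional fits.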

[3] = ATG_VDRE_CIS: Attagene CIS-FACTORIAL HepG2 Assay for human Vitamin D Receptor Element (VDRE) (AID 2282968); settings: HepG2 VDRE cis-reporter transcription, actives raise or lower the signal
Outline: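 HepG2 cells transiently transfected with cis-element reporter units, dosed 24 h; reporter mRNA measured by RT-PCR, 6-FAM labeling, HpaI digestion and capillary electrophoresis. Activity fitted bidirectionally against DMSO baseline.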

[4] = biological target: Nuclear receptor subfamily 1 group I member 3 (Homo sapiens) (UniProt Q14994); assay: ATG_CAR_TRANS: Attagene TRANS-FACTORIAL HepG2 Assay for human Constitutive Androstane Receptor (CAR) (AID 2282969; active = hit-call score of the fitted dose curve at least 0.9, where 1 is the maximum;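 also: activators raise reporter mRNA above DMSO so AC50 marks induction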); settings: HepG2 Attagene TRANS-FACTORIAL CAR reporter
Outline: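 HepG2 cells transiently transfected with multiplexed GAL4-UAS reporter units expressing chimeric NR-Gal4 proteins; compound exposure 24 h. Reporter mRNA measured by RT-PCR, 6-FAM labelling, HpaI digestion and capillary electrophoresis; gain-of-signal fitted against DMSO baseline.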

[5] = biological target: Steroid hormone receptor ERR1 (Homo sapiens) (UniProt P11474); assay: ATG_ERRa_TRANS: Attagene TRANS-FACTORIAL HepG2 Assay for human Estrogen-Related Receptor alpha (ERRa) (AID 2282971; active = hit-call score of the fitted dose curve at least 0.9, where 1 is the maximum); settings: HepG2 Attagene TRANS reporter, ERRa transactivation
Outline: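 Reporter transcript induction was quantified by RT-PCR and capillary electrophoresis of FAM-labelled, HpaI-cut products after 24 h treatment of HepG2 cells carrying transiently transfected GAL4-UAS reporter units and an exogenous ERRa-Gal4 fusion; activity scored as increase over DMSO.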

[6] = biological target: X-box-binding protein 1 (Homo sapiens) (UniProt P17861); assay: ATG_Xbp1_CIS: Attagene CIS-FACTORIAL HepG2 Assay for human X-box Binding Protein 1 (XBP1) (AID 2282972); settings: HepG2 XBP1 cis-element reporter, Attagene multiplex; actives raise or lower the signal
Outline: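 HepG2, transient MRTU transfection (cis-promoter driven), 24 h compound exposure. Total RNA → oligo(dT) RT → PCR → 6-FAM labeling → HpaI cut → CE. Bidirectional fit vs DMSO.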

[7] = ATG_M_19_TRANS: Attagene TRANS-FACTORIAL HepG2 Assay for M19 Transcription Factor (Internal Marker) (AID 2282974; active = hit-call score of the fitted dose curve at least 0.9, where 1 is the maximum); settings: HepG2 Attagene TRANS-FACTORIAL M19 internal marker reporter
Outline: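 Using RT-PCR and capillary electrophoresis, reporter mRNA from transiently transfected human HepG2 cells was quantified following 24 h exposure; activity was fitted in the positive direction against DMSO.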

[8] = biological target: Estrogen-related receptor gamma (Homo sapiens) (UniProt P62508); assay: ATG_ERRg_TRANS: Attagene TRANS-FACTORIAL HepG2 Assay for human Estrogen-Related Receptor gamma (ERRg) (AID 2282977; active = hit-call score of the fitted dose curve at least 0.9, where 1 is the maximum;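 also: hits increase reporter signal over DMSO so potencies reflect activators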); settings: HepG2 Attagene TRANS reporter, ERRg transactivation
Outline: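 HepG2 cells transiently transfected with multiplexed GAL4-UAS reporter units and chimeric NR-Gal4 constructs were exposed to test chemicals for 24 h. Reporter mRNA was measured by RT-PCR, 6-FAM primer extension, HpaI digestion and capillary electrophoresis; gain-of-signal versus DMSO.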

[9] = biological target: Bile acid receptor (Homo sapiens) (UniProt Q96RI1); assay: ATG_FXR_TRANS: Attagene TRANS-FACTORIAL HepG2 Assay for Farnesoid X Receptor (FXR) (AID 2282979; active = hit-call score of the fitted dose curve at least 0.9, where 1 is the maximum;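 also: hits raise reporter mRNA above DMSO so AC50 marks FXR activation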); settings: HepG2 Attagene TRANS FXR-GAL4 reporter transcription
Outline: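 Transient transfection of HepG2 with multiplexed GAL4-UAS reporter units; exogenous FXR-GAL4 chimera. Dose 24 h → TriZol RNA → oligo(dT) RT → PCR, 6-FAM primer extension, HpaI cut → CE. Gain vs DMSO.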

[10] = biological target: Oxysterols receptor LXR-alpha (Homo sapiens) (UniProt Q13133); assay: ATG_LXRa_TRANS: Attagene TRANS-FACTORIAL HepG2 Assay for human Liver X Receptor alpha (LXRa) (AID 2282980; active = hit-call score of the fitted dose curve at least 0.9, where 1 is the maximum); settings: HepG2 Attagene TRANS reporter, LXRa transactivation
Outline: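 Transfect HepG2 with GAL4-UAS multiplex reporter constructs (TRANS format, chimeric receptor-GAL4); treat 24 h; extract RNA, reverse-transcribe, PCR-amplify, FAM-label, HpaI-digest; resolve fragments by capillary electrophoresis. Upward response vs DMSO.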

[11] = biological target: Oxysterols receptor LXR-beta (Homo sapiens) (UniProt P55055); assay: ATG_LXRb_TRANS: Attagene TRANS-FACTORIAL HepG2 Assay for human Liver X Receptor beta (LXRb) (AID 2282981; active = hit-call score of the fitted dose curve at least 0.9, where 1 is the maximum); settings: HepG2 Attagene TRANS GAL4-LXRb reporter, mRNA
Outline: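 HepG2 cells transiently transfected with multiple reporter transcription units carrying chimeric NR-Gal4 proteins acting on GAL4-UAS reporters; compound exposure 24 h. Reporter mRNA quantified by RT-PCR, 6-FAM labelling, HpaI digestion and capillary electrophoresis; gain of signal versus DMSO.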

[12] = biological target: Nuclear receptor subfamily 4 group A member 2 (Homo sapiens) (UniProt P43354); assay: ATG_NURR1_TRANS: Attagene TRANS-FACTORIAL HepG2 Assay for human Nuclear Receptor Related Protein 1 (NURR1) (AID 2282985; active = hit-call score of the fitted dose curve at least 0.9, where 1 is the maximum); settings: HepG2 Attagene TRANS reporter, mRNA readout
Outline: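 HepG2 cells transiently transfected with GAL4-UAS reporter units and chimeric NR-Gal4 constructs; chemical exposure 24 h. Reporter mRNA quantified by RT-PCR, fluorescent labelling and capillary electrophoresis; gain of signal fitted relative to DMSO baseline.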

[13] = biological target: Transcriptional activator Myb (Homo sapiens) (UniProt P10242); assay: ATG_Myb_CIS: Attagene CIS-FACTORIAL HepG2 Assay for human Myeloblastosis (Myb) Proto-Oncogene Transcription Factor (AID 2282986); settings: HepG2 Attagene CIS-FACTORIAL Myb reporter transcription; actives raise or lower the signal
Outline: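 In this HepG2 transient-transfection format, cis-regulated reporter mRNA is quantified 24 h post-dosing by RT-PCR with capillary electrophoresis, fitted bidirectionally to DMSO baseline.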

[14] = biological target: Nuclear respiratory factor 1 (Homo sapiens) (UniProt Q16656); assay: ATG_NRF1_CIS: Attagene CIS-FACTORIAL HepG2 Assay for human Nuclear Respiratory Factor 1 (NRF1) Orphan Gene (AID 2282987); settings: HepG2 NRF1 cis-element reporter, Attagene multiplex; actives raise or lower the signal
Outline: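 Using DMSO as baseline, gain- or loss-of-signal was fitted for reporter mRNA levels in HepG2 cells transiently transfected with cis-regulated reporter units. Samples were taken 24 h after dosing and read by RT-PCR with capillary electrophoresis.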

[15] = biological target: Hepatocyte nuclear factor 4-alpha (Homo sapiens) (UniProt P41235); assay: ATG_HNF4a_TRANS: Attagene TRANS-FACTORIAL HepG2 Assay for human Hepatocyte Nuclear Factor 4 alpha (HNF4a) (AID 2282982; active = hit-call score of the fitted dose curve at least 0.9, where 1 is the maximum); settings: HepG2 HNF4a transactivation reporter, mRNA readout
Outline: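 HepG2 cells transiently transfected with multiplexed GAL4-UAS reporter units responsive to chimeric NR-GAL4 proteins; compound exposure 24 h. Reporter mRNA quantified by RT-PCR, 6-FAM labelling, HpaI digestion and capillary electrophoresis; gain of signal versus DMSO baseline.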

[16] = ATG_M_06_TRANS: Attagene TRANS-FACTORIAL HepG2 Assay for M06 Transcription Factor (Internal Marker) (AID 2282983; active = hit-call score of the fitted dose curve at least 0.9, where 1 is the maximum;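 also: reporter transcript level by RT-PCR then capillary electrophoresis fluorescence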); settings: HepG2 Attagene TRANS M06 internal marker reporter
Outline: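 Transfect HepG2 with MRTUs → dose compounds 24 h → isolate RNA, oligo(dT) RT → PCR with reporter primers → 6-FAM primer extension → HpaI digest → CE fragment analysis. Positive direction vs DMSO.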

[17] = ATG_M_32_TRANS: Attagene TRANS-FACTORIAL HepG2 Assay for M32 Transcription Factor (Internal Marker) (AID 2282984; active = hit-call score of the fitted dose curve at least 0.9, where 1 is the maximum;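 also: transcript level of a background control reporter unit measured by RT-PCR and capillary electrophoresis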); settings: HepG2 Attagene TRANS M32 internal marker reporter
Outline: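 HepG2 cells transiently transfected with multiple GAL4-UAS reporter transcription units, dosed for 24 hours; reporter mRNA quantified by RT-PCR, 6-FAM primer extension, HpaI digestion and capillary electrophoresis. Gain-of-signal fitted versus DMSO baseline; internal background-control marker.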

[18] = biological target: Estrogen receptor (Homo sapiens) (UniProt P03372); assay: ATG_ERa_TRANS: Attagene TRANS-FACTORIAL HepG2 Assay for human Estrogen Receptor alpha (ERa) (AID 2282970; active = hit-call score of the fitted dose curve at least 0.9, where 1 is the maximum); settings: HepG2 Attagene TRANS ERa GAL4 reporter, mRNA
Outline: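 Human liver HepG2, transient transfection of multiple GAL4-UAS reporter units; TRANS format (exogenous NR-Gal4 chimera). 24 h dosing. Readout: reporter mRNA, RT-PCR, 6-FAM primer extension, HpaI digest, capillary electrophoresis. Positive direction vs DMSO.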

[19] = ATG_GAL4_TRANS: Attagene TRANS-FACTORIAL HepG2 Assay for GAL4 (Internal Marker) (AID 2282976; active = hit-call score of the fitted dose curve at least 0.9, where 1 is the maximum); settings: HepG2 Attagene TRANS GAL4 internal marker reporter
Outline: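 First, HepG2 cells were transfected with reporter units under GAL4-UAS control. Next, they were treated with chemical for 24 h. Finally, RNA was reverse-transcribed, PCR-amplified, FAM-labelled and resolved by capillary electrophoresis, with induction scored against DMSO.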

Chain of Nuclear respiratory factor 1 (Homo sapiens) (Q16656 whole entry, looked up): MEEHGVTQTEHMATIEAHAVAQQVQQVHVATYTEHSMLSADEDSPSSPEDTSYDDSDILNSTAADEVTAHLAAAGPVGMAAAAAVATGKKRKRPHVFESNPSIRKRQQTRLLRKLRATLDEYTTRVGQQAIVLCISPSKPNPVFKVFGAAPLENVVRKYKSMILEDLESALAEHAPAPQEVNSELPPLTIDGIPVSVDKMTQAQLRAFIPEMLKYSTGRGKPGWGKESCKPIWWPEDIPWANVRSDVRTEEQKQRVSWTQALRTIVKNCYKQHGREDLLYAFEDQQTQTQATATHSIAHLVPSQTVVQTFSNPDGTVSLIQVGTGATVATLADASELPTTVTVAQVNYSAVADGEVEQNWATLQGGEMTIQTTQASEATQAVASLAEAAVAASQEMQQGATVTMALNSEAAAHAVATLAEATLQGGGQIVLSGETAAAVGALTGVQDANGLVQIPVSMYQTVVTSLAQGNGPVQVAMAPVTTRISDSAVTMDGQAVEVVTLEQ
Chain of Nuclear receptor subfamily 1 group I member 3 (Homo sapiens) (Q14994 whole entry, looked up, the tested form may be a part): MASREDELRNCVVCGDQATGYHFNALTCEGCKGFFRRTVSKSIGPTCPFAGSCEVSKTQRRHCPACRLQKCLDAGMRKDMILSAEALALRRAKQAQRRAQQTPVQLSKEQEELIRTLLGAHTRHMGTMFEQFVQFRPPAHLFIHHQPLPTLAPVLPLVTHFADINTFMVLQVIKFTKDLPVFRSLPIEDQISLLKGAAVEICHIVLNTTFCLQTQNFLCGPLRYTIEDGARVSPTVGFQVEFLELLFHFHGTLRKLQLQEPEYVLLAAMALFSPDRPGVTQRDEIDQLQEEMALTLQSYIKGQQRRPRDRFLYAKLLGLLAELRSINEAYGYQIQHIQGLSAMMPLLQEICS
Chain of Bile acid receptor (Homo sapiens) (Q96RI1 whole entry, looked up, the tested form may be a part): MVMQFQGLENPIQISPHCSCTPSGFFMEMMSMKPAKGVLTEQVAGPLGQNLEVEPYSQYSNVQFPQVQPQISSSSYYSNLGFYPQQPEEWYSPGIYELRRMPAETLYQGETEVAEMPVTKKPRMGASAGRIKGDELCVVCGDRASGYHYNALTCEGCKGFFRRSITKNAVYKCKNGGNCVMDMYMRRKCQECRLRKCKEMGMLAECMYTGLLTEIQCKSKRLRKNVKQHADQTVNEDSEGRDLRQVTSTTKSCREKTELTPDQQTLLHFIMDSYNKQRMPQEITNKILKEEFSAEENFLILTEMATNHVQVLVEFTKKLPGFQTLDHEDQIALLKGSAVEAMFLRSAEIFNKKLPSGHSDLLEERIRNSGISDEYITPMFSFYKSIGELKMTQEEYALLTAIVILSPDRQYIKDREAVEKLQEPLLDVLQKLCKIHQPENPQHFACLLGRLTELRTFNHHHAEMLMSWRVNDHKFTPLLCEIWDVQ
Chain of X-box-binding protein 1 (Homo sapiens) (P17861 whole entry, looked up): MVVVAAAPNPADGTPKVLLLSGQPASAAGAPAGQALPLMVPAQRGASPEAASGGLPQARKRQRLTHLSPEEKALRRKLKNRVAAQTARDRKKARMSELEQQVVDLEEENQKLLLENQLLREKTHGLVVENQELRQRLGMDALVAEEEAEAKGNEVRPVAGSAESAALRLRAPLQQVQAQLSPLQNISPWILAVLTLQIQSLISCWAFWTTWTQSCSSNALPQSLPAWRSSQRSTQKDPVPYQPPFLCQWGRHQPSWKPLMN
Chain of Transcriptional activator Myb (Homo sapiens) (P10242 whole entry, looked up): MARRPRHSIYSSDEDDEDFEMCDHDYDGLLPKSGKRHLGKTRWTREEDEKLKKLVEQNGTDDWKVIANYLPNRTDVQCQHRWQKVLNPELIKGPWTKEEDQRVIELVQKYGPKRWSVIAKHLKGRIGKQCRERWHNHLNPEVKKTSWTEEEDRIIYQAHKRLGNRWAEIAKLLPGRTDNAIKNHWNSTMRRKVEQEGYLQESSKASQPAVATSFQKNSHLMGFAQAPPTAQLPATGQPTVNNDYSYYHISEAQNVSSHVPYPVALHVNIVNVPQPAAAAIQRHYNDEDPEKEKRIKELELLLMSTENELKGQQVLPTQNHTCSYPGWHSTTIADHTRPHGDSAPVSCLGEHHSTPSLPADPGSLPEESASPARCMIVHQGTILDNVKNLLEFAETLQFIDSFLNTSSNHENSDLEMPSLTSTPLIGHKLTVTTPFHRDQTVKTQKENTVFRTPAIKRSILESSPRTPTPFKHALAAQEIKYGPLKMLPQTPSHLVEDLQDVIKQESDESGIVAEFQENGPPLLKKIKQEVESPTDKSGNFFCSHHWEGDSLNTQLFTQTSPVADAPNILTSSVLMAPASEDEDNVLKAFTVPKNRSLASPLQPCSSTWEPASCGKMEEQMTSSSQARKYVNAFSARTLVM
Chain of Hepatocyte nuclear factor 4-alpha (Homo sapiens) (P41235 whole entry, looked up, the tested form may be a part): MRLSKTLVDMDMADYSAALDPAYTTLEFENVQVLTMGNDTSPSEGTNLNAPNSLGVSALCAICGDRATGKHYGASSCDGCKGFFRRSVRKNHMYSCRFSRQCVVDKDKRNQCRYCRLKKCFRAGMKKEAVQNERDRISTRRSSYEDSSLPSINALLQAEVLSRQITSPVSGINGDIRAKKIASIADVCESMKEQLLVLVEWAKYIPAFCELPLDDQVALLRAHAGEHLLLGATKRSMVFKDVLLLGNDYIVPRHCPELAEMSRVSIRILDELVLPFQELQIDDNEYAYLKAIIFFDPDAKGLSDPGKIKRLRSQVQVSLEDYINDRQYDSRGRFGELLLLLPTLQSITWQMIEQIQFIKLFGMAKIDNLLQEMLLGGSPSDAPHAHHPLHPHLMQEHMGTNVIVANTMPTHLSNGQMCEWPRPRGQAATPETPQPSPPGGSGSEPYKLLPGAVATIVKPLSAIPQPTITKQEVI
Chain of Oxysterols receptor LXR-alpha (Homo sapiens) (Q13133 whole entry, looked up, the tested form may be a part): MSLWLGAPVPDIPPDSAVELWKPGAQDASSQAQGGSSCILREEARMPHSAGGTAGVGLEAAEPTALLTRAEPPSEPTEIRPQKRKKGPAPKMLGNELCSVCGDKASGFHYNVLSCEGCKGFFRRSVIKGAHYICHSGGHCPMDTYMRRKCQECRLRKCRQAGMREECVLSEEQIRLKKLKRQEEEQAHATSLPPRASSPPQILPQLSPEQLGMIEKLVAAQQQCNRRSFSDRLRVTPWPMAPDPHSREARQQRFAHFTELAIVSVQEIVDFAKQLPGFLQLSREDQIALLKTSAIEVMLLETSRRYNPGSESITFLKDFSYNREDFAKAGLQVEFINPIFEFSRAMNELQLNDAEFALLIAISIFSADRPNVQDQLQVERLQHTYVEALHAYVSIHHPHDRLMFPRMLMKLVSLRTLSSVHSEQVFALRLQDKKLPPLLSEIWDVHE
Chain of Estrogen-related receptor gamma (Homo sapiens) (P62508 whole entry, looked up, the tested form may be a part): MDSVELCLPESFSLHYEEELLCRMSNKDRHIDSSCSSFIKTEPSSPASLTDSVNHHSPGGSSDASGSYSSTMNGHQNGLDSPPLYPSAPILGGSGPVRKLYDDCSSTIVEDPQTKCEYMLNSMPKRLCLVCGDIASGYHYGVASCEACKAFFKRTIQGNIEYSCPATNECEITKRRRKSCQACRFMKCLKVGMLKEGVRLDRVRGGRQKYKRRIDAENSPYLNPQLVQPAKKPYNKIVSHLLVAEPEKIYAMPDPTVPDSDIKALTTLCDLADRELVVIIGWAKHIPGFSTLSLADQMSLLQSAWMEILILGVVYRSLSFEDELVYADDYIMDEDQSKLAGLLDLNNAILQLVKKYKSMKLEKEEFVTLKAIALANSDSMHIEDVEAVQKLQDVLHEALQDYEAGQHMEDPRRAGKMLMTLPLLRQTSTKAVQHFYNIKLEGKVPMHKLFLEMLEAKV
Chain of Oxysterols receptor LXR-beta (Homo sapiens) (P55055 whole entry, looked up, the tested form may be a part): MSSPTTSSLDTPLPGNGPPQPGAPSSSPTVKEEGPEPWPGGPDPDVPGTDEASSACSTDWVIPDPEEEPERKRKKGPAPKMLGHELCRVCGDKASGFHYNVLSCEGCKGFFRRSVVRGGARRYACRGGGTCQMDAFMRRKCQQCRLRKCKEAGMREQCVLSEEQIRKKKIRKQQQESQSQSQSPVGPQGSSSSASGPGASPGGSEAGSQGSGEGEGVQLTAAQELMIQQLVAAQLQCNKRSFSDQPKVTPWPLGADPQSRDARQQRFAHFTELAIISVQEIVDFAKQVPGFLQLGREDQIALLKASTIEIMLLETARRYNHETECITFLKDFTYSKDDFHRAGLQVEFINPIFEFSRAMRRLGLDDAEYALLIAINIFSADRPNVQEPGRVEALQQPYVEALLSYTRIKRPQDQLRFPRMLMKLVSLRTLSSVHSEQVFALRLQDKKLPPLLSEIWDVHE
Chain of Steroid hormone receptor ERR1 (Homo sapiens) (P11474 whole entry, looked up, the tested form may be a part): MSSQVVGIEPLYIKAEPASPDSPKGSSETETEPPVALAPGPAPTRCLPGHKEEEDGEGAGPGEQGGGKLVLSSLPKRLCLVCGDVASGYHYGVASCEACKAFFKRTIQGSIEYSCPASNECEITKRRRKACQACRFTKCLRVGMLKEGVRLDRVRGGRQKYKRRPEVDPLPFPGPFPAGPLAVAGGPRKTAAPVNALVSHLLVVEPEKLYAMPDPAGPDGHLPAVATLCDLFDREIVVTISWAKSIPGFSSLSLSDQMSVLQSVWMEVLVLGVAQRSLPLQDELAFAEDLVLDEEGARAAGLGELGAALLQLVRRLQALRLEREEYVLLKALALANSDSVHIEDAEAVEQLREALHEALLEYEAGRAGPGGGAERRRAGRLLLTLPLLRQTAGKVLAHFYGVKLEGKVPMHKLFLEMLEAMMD

Row | Structure (SMILES) | outcome [1] | outcome [2] | outcome [3] | outcome [4] | outcome [5] | outcome [6] | outcome [7] | outcome [8] | outcome [9] | outcome [10] | outcome [11] | outcome [12] | outcome [13] | outcome [14] | outcome [15] | outcome [16] | outcome [17] | AC50 [13] | outcome [18] | outcome [19]
1 | CC(=O)S[C@H](C(=O)N[C@H]1Cc2ccccc2[C@H]2CCC[C@@H](C(=O)O)N2C1=O)C(C)C | inactive | inactive | inactive | inactive | inactive | inactive | inactive | inactive | inactive | inactive | inactive | inactive | inactive | inactive | – | – | – | – | – | –
2 | O=C(O)CN(CC(=O)O)CC(=O)O | inactive | inactive | inactive | inactive | – | inactive | – | inactive | inactive | inactive | – | – | – | inactive | inactive | inactive | inactive | 386 nM (active) | – | –
3 | c1ccc2occc2c1 | inactive | inactive | inactive | inactive | – | inactive | – | inactive | inactive | inactive | inactive | – | inactive | inactive | – | inactive | – | – | – | –
4 | COC(=O)CCC(=O)OC | inactive | inactive | inactive | inactive | – | inactive | inactive | – | inactive | – | – | – | inactive | inactive | – | – | – | – | inactive | –
5 | C/C=C/C=C/C(=O)O | inactive | inactive | inactive | inactive | – | inactive | inactive | – | – | – | – | – | inactive | inactive | inactive | inactive | inactive | – | – | inactive
